Lassa entry inh: qHTS for Inhibitors of binding or entry into cells for Lassa Virus; actives 1.2% (n = 300,000); Lassa virus pseudotype entry inhibition, cell reporter; Potency, µM (top dose mostly 37.9 µM), actives largely listed as inhibitors; AID 540256, 2011; calls by dose curve; tested in HEK293 cells; also: nearly all actives have a fitted effect of over 50% in size
FMDV antiviral: High Throughput Screening for Foot and Mouth Disease Virus Antivirals; FMDV antiviral cell-based qHTS; Potency, µM (doses to about 57.9 µM), actives largely listed as inhibitors; actives 1.2% (n = 410,000); calls by dose curve; tested in HEK293T cells; also: read-out not given here; nearly all actives have a fitted effect of over 45% in size
MARV entry inh: qHTS for inhibitors of binding or entry into cells for Marburg Virus. actives 1.8% (n = 300,000). AID 540276, 2011. Marburg virus pseudotyped entry inhibition, cell reporter. Potency, µM (titrated, usually from 37.8 µM), most hits filed as inhibitors; calls by dose curve; tested in HEK293 cells
VACV mCherry inh: qHTS for Stage-Specific Inhibitors of Vaccinia Orthopoxvirus: mCherry Reporter Primary qHTS. Vaccinia virus mCherry reporter infection, fluorescence. Potency, µM (series often up to 36.5 µM), most hits filed as inhibitors. actives 0.63% (n = 310,000). AID 720579, 2013; calls by dose curve; tested in A549 cells; also: nearly all actives have a fitted effect of over 35% in size
HCMV antiviral: qHTS Assay for inhibitors of the human cytomegalovirus (HCMV) | activity change, negative = inhibition, % at 57.5 µM | actives 4.5% (n = 410,000) | HFF cells, HCMV-luciferase reporter, 72 h; stronger effect = lower value; in the data active = activity change below about -60%; inconclusive = no clear call, values can overlap the other calls; inactive = above about -39%
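Compounds were evaluated in HFFs infected with an HCMV luciferase reporter virus (MOI 1 PFU/cell). Luciferase in lysates collected 72 h post infection served as the replication measure.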
VACV Venus inh: qHTS for Stage-Specific Inhibitors of Vaccinia Orthopoxvirus: Venus Reporter Primary qHTS; Vaccinia virus Venus reporter expression, fluorescence; Potency, µM (titrated, usually from 36.5 µM), most hits filed as inhibitors; actives 0.46% (n = 330,000); AID 720580, 2013; calls by dose curve; tested in A549 cells; also: nearly all actives have a fitted effect of over 30% in size
Numbers stand for hits; 0 = inactive; ? = inconclusive; - = no result given; [ ] = dose if it differs, or a comment. Only some compounds are listed: those with a hit (about 6.5% of all), similar ones and a draw of the others.

SMILES	Lassa entry inh	FMDV antiviral	MARV entry inh	VACV mCherry inh	HCMV antiviral	VACV Venus inh
Cc1ccc(Cc2c(C)nc3nc(SCC(=O)NC(C)c4ccccc4)nn3c2C)cc1 (configuration not stated)	0	0	0	0	0	0
Cc1cccc(N2CCN(C(=S)c3ccc([N+](=O)[O-])cc3)CC2)c1	0	0	0	0	-63	0
CCc1c(C#N)c(SCCC(=O)Nc2ccc(F)cc2)nc2c1C(=O)CC(C)(C)C2	?	28µM	?	-	-96	?
Cc1cc2oc(=O)cc(C)c2cc1NC(=O)CCC(=O)O	0	-	0	0	0	0
CCCC[n+]1c(/C=C/c2ccc(N(C)C)cc2)sc2ccccc21	-	-	-	?	-	0
O=C(Cc1ccsc1)NNC(=O)c1ccccc1O	?	0	0	?	-61.4	0
O=C(N/N=C/c1ccccc1O)c1ccc2c(c1)OCO2	?	0	5.01µM	?	-91.9	?
O=C(CN1CCCCCCC1)Nc1cccc(Cl)c1Cl	-	0	-	-	-65.4	-
CCN(CC)c1nc(OCCNC(=O)Nc2ccccc2)nc(N(CC)CC)n1	?	0	?	-	0	11µM
CCOC(=O)CCN1C(=O)[C@H]2[C@H]3[C@H](O)[C@H](O)C/C(=N\NC(=O)OCc4ccc(OC)cc4)[C@H]3CC[C@H]2C1=O	-	-	0	-	-	-
CN(C)CCCNS(=O)(=O)c1ccc(N2CCC(c3ccc(Cl)cc3)=N2)cc1	-	-	-	-	-102	-
O=C(O)CCCCCN1C(=O)CSC1=S	?	0	?	-	-81	0
CC(C)CON=C1C[C@@H](O)[C@@H](O)[C@@H]2[C@H]3C(=O)N(C[C@@H]4CCCO4)C(=O)[C@@H]3CC[C@H]12	-	-	0	-	-	-
Cc1cc(C(=O)N(Cc2cc3cc4c(cc3nc2N2CCOCC2)CCC4)CC2CCCO2)c(=O)[nH]c1C (configuration not stated)	-	0	-	0	-	0
CCc1nc(Nc2cccc(O)c2)c2oc3ccccc3c2n1	-	22.4µM	-	-	-	-
O=[N+]([O-])c1cccc(C=NNc2ccc3ccccc3n2)c1O	2.51µM	10µM	2.24µM	?	-96.8	?
c1ccc(-c2noc(-c3ccno3)n2)nc1	-	0	-	-	0	-
COc1ccc(Cn2c(C)c(C)c(C#N)c2NC(=O)Nc2cccc(C)c2)cc1	0	0	?	?	-67	0
COc1ccc(OC)c(CN(CC(C)C)S(=O)(=O)c2ccccc2Br)c1	-	-	-	-	0	-
COc1ccccc1NC(=O)COc1ccccc1C(=O)Nc1ccccc1	0	0	?	0	-93	0
O=C(Nc1ccc2nc3n(c(=O)c2c1)CCCC3)c1ccccc1F	-	0	-	-	0	-
FC(F)Oc1ccc(/C=N/n2c(Cc3ccc(Br)cc3)n[nH]c2=S)cc1	5µM	0	0	0	0	0
Clc1ccc2c(N/N=C/c3ccccc3Br)ccnc2c1	0	0	?	0	-64	0
CCOc1ccc(CCNC(=O)C2CCN(c3ncnc4c3nc3n4CCCCC3)CC2)cc1	0	0	-	0	?	0
COc1ccc(-n2c(SCC(=O)Nc3ccc(C(N)=O)cc3)nc3ccccc3c2=O)cc1OC	0	0	0	0	0	0
SMILES	Lassa entry inh	FMDV antiviral	MARV entry inh	VACV mCherry inh	HCMV antiviral	VACV Venus inh
O=C(Cn1cnc2c(nnn2-c2ccccc2)c1=O)N1CCCc2ccccc21	-	?	-	0	0	0
Cc1[nH]c2ccccc2c1C(=O)COC(=O)c1c(-c2c(F)cccc2Cl)noc1C	0	31.6µM	?	0	-71.0	?
CCc1nn(CC(=O)NCCCOC)c(=O)c2cc3occc3n12	0	0	0	0	0	0
Cc1nc(-c2ccncc2)sc1C(=O)Nc1ccc(Br)cc1	0	0	?	0	-72.0	0
CCCCn1c(SCC(=O)Nc2cc(NC(=O)c3ccco3)ccc2C)nc2ccccc2c1=O	?	0	?	-	-76	-
Cc1cc(C)cc([C@H]2C[C@]34CN(Cc5ccccc5)[S+](=O)([O-])[C@@H]3C[C@@H]2O4)c1	0	-	-	-	-	-
CCn1c(=O)c2cc(C(=O)Nc3cc(C)c(Cl)cc3OC)sc2c2ccccc21	0	0	0	0	-106	0
CC1CCCN(c2ncnc3c2cnn3-c2ccc(F)cc2)C1 (configuration not stated)	0	18µM	-	0	-80	0
Cn1nnnc1Sc1ncnc2scc(-c3ccc(-c4ccccc4)cc3)c12	-	?	-	-	-97	-
Cn1c(=O)n(C)c2cc(NS(=O)(=O)c3ccc(C(C)(C)C)cc3)c(NCc3ccccc3)cc21	0	0	0	0	0	0
COc1cccc(CNC(=O)C(CC(C)C)NS(=O)(=O)c2ccc3c(c2)oc(=O)n3C)c1 (configuration not stated)	0	0	0	0	0	0
COc1cc(OC)cc(C(=O)Nc2nc3ccc(S(C)(=O)=O)cc3s2)c1	0	0	?	0	0	0
CCCCCCCCCCCCCCC[C@@H](O)[C@H](CO)NC(=O)CCCCCCC	-	0[6.7 µM]	-	0[3.33 µM]	-	0[3.33 µM]
COc1ccccc1C(=O)Nc1ccc(Oc2nnc(-c3ccc(C)cc3)c3ccccc23)cc1	0	0	0	0	-70	0
Cc1nn(Cc2ccc(Cl)cc2)c(C)c1NC(=O)CSc1nc2c(c(C(F)(F)F)n1)CCc1ccccc1-2	0	0	12µM	0	0	0
COc1ccc(NC(=O)N2CC(=O)N3[C@H](CO)[C@@H](c4ccc(Br)cc4)[C@@H]3C2)cc1	-	-	-	-	0	-
CC(C)(C)C(=O)Nc1ccc(Sc2ccc([N+](=O)[O-])cc2)cc1	0	?	?	0	0	0
O=C(Cc1cccc2ccccc12)NCC(=O)N1CCN(Cc2cccc(C(F)(F)F)c2)CC1	-	?	-	-	-62	-
Cc1ccc(-n2ncc3c(N4CCCC(C)C4)ncnc32)c(C)c1 (configuration not stated)	-	0	0	0	0	0
CCOC(=O)c1ccc(CN(Cc2ccc(F)cc2)S(=O)(=O)c2cc(C(=O)Nc3cccc(C(F)(F)F)c3)ccc2F)cc1	0	0	-	0	0	0
O=C(COC(=O)CC(c1ccccc1)c1ccccc1)NCc1ccccc1	12µM	?	0	-	0	-
CC(C)(C)CC(=O)Nc1ccccc1N1CCN(c2ccc(F)cc2)CC1	?	?	7.9µM	0	0	0
CC(C)CO/N=C1\C[C@@H](O)[C@@H](O)[C@@H]2[C@@H]3C(=O)N(Cc4ccc5c(c4)OCO5)C(=O)[C@@H]3CC[C@H]12	-	-	0	-	-	-
CCOc1ccc(CCNC(=O)CS(=O)(=O)Cc2nc(-c3ccc(OC)cc3)oc2C)cc1	0	0	0	0	0	0
COc1ccc(/C=N/n2c(N)c(S(=O)(=O)c3cccs3)c3nc4ccccc4nc32)cc1OC	0	0	?	-	-88.0	-
C=CCn1c(O)c(C2=c3ccccc3=NC2=O)c2ccccc21	?	28.2µM	?	0	0	0

Source: PubChem
